{
  "source": "the OligoGym collection",
  "data": [
    {"molecular_target": "ADRA2B", "assay": "pooled miR-30 sensor sort-seq; sequence = guide strand", "details": "shRNA", "values": [
      {"sequence": "TACACCTCGCACCACGTGCGCC", "sensor-assay potency score (higher = more potent)": -1.33},
      {"sequence": "AAATCTAGCAGGTCCATCTGGC", "sensor-assay potency score (higher = more potent)": -0.198},
      {"sequence": "TACTCTGGCCTCAACAACCCAC", "sensor-assay potency score (higher = more potent)": -0.575},
      {"sequence": "AAGGTGAAGCGCTTCTCCCGGG", "sensor-assay potency score (higher = more potent)": -0.311},
      {"sequence": "TTCAGTGAGCTGTTGCAGTAGC", "sensor-assay potency score (higher = more potent)": 0.233},
      {"sequence": "AACGCCAATGACCACAGCCAGC", "sensor-assay potency score (higher = more potent)": -1.54},
      {"sequence": "TAACAGGGTTCAGTGAGCTGTT", "sensor-assay potency score (higher = more potent)": -0.17},
      {"sequence": "TCGAGCGCCAGGTACACCTCGC", "sensor-assay potency score (higher = more potent)": -0.894},
      {"sequence": "TCATCTTAGACTGTTGCCGAGG", "sensor-assay potency score (higher = more potent)": -0.739},
      {"sequence": "TTGGAGTTGTACTCCAGCGCGC", "sensor-assay potency score (higher = more potent)": -0.762},
      {"sequence": "TTCCAAATCTAGCAGGTCCATC", "sensor-assay potency score (higher = more potent)": -1.43},
      {"sequence": "TGTCCGTTGACCTCTCTGGCAG", "sensor-assay potency score (higher = more potent)": -0.964},
      {"sequence": "TAGACAAGGATCATGATGAGGC", "sensor-assay potency score (higher = more potent)": 0.0762},
      {"sequence": "ATAACAGGGTTCAGTGAGCTGT", "sensor-assay potency score (higher = more potent)": -0.793},
      {"sequence": "TTTTTGGTTCTCTAGTGTGTTC", "sensor-assay potency score (higher = more potent)": -1.08},
      {"sequence": "TTGGCGATCAGGTAGATGCGCA", "sensor-assay potency score (higher = more potent)": -0.201},
      {"sequence": "TTGTACTCCAGCGCGCGGCTCA", "sensor-assay potency score (higher = more potent)": -0.722},
      {"sequence": "TTTATTGATAAAATAGCTCAGA", "sensor-assay potency score (higher = more potent)": -0.103},
      {"sequence": "TAACTTGAAATAGTGATTCTGT", "sensor-assay potency score (higher = more potent)": 0.986}
    ]},
    {"molecular_target": "ADRB1", "assay": "pooled miR-30 sensor sort-seq; sequence = guide strand", "details": "shRNA", "values": [
      {"sequence": "ACGCACAGCACGTCCACTGAGG", "sensor-assay potency score (higher = more potent)": -1.84},
      {"sequence": "TGTCCACTGCTGAGACAGCGGC", "sensor-assay potency score (higher = more potent)": -1.28},
      {"sequence": "TTGAAGAAGACGAAGAGGCGGT", "sensor-assay potency score (higher = more potent)": 0.771},
      {"sequence": "GACATCGTCGTCGTCGTCGTCC", "sensor-assay potency score (higher = more potent)": -1.45},
      {"sequence": "TTGAGCGCCTTCTGCTCGCGCA", "sensor-assay potency score (higher = more potent)": -1.01},
      {"sequence": "TTGGGGTCGTTGTAGCAGCGGC", "sensor-assay potency score (higher = more potent)": -1.11},
      {"sequence": "TGTCGATCTTCTTCACCTGCTT", "sensor-assay potency score (higher = more potent)": 0.319},
      {"sequence": "TCGAGTCGCTGTCCGCCGCCGC", "sensor-assay potency score (higher = more potent)": -1.38},
      {"sequence": "TAGAAGGAGACTACGGACGAGG", "sensor-assay potency score (higher = more potent)": -0.754},
      {"sequence": "ACGAAGTCGCAGCACTTGGGGT", "sensor-assay potency score (higher = more potent)": -1.34},
      {"sequence": "TTGCGGAAGTCGGGGCTGCGGC", "sensor-assay potency score (higher = more potent)": -1.38},
      {"sequence": "TCGTCGTCGTCGTCGTCCGAGG", "sensor-assay potency score (higher = more potent)": -1.7},
      {"sequence": "TTGGTGACGAAGTCGCAGCACT", "sensor-assay potency score (higher = more potent)": -0.788},
      {"sequence": "AAGAAGGAGCCGTACTCCCAGC", "sensor-assay potency score (higher = more potent)": -1.16},
      {"sequence": "ACACACAGGGTCTCGATGCTGG", "sensor-assay potency score (higher = more potent)": -0.4},
      {"sequence": "ACTGAGGTCCACAGCTCGCAGA", "sensor-assay potency score (higher = more potent)": -1.49},
      {"sequence": "TCTTCTTCACCTGCTTCTGGGC", "sensor-assay potency score (higher = more potent)": -0.965},
      {"sequence": "TCGTCGTCGTCGTCCGAGGCGG", "sensor-assay potency score (higher = more potent)": -1.56},
      {"sequence": "TTGGTGAGCGTCTGCAGCCGCG", "sensor-assay potency score (higher = more potent)": -1.38},
      {"sequence": "TCCACTGCTGAGACAGCGGCTC", "sensor-assay potency score (higher = more potent)": -1.08},
      {"sequence": "ATGAGCAGCACGATGAGCGCCA", "sensor-assay potency score (higher = more potent)": -0.267}
    ]}
  ]
}
